Measured values from PubChem BioAssay (EPA / NIEHS).
Records with an inconclusive call do not appear. The source made the active and inactive calls. How the source made its calls: active means hit-call score of the fitted dose curve at least 0.9, where 1 is the maximum; inconclusive means response in the unintended direction; inactive means score below 0.9.

What follows are molecules tested against Cellular tumor antigen p53 (Homo sapiens) (UniProt P04637) (assay: TOX21_p53_BLA_p4_ratio: Tox21 HCT-116 p53 Agonism Beta-lactamase Assay, Ratio, Phase 4 (AID 2283601)).
Sequence of Cellular tumor antigen p53 (Homo sapiens) (P04637 whole entry, looked up): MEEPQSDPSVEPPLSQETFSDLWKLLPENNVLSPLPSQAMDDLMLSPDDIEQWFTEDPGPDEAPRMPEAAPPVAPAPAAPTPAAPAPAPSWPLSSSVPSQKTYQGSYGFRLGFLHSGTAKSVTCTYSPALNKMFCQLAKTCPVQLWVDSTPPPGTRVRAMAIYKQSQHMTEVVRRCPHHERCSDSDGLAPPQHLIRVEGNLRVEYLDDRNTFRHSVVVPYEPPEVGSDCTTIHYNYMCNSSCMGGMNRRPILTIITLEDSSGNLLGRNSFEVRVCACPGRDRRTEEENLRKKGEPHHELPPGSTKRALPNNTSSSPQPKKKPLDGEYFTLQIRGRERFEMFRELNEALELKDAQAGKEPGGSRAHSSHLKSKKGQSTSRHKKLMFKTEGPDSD
Outline: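 Signal is the blue/green (460nm/530nm) ratio of cleaved versus uncleaved CCF4-AM substrate, read after 2 h substrate loading. Cells were HCT116 carrying the p53-responsive beta-lactamase reporter, dosed 16 h at 37C, 5% CO2; CellTiter-Glo measured in parallel.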

For `CCC(C=O)CC`, which outcome is on record?
The outcome was “inactive”.

With `CCOCCC(=O)OCC` as the molecule, how does the outcome read?
Its outcome is “inactive”.

With `c1ccc2cnncc2c1` as the molecule, how does the outcome read?
The outcome was “inactive”.

`CCCCc1ncc(/C=C(\Cc2cccs2)C(=O)O)n1Cc1ccc(C(=O)O)cc1` was tested. Which outcome did it give?
Its outcome is “inactive”.

For `CCCCS(=O)(=O)N[C@@H](Cc1ccc(OCCCCC2CCNCC2)cc1)C(=O)O`, which outcome is on record?
The outcome was “inactive”.

`CCOC(=O)C(C)(C)C` was tested. Which outcome did it give?
Its outcome is “inactive”.

For `Cc1cccc(C)c1N(CCCc1cccnc1)C(=O)C(C)N` (configuration not stated), which outcome is on record?
The outcome was “inactive”.

With `Cc1ccc(NC(N)=O)cc1` as the molecule, how does the outcome read?
The outcome was “inactive”.

Which outcome does the source give for `ONc1ccccc1` here?
The outcome was “inactive”.

`OC1CCCc2ccccc21` (configuration not stated) was tested. Which outcome did it give?
Its outcome is “inactive”.

With `COc1ccc(C2CNC(=O)C2)cc1OC1CCCC1` (configuration not stated) as the molecule, how does the outcome read?
The outcome was “inactive”.

`CS(=O)(=O)CCNCc1ccc(-c2ccc3ncnc(Nc4ccc(OCc5cccc(F)c5)c(Cl)c4)c3c2)o1` was tested. Which outcome did it give?
Its outcome is “inactive”.

With `CCCCOCCOC(=O)CCCCCCCCC(=O)OCCOCCCC` as the molecule, how does the outcome read?
Its outcome is “inactive”.

`CCCCC(CC)COC(=O)CC#N` (configuration not stated) was tested. Which outcome did it give?
The outcome was “inactive”.

`CNC(=O)c1ccccc1` was tested. Which outcome did it give?
The outcome was “inactive”.

For `CCC(=O)c1cccc(Cl)c1`, which outcome is on record?
Its outcome is “inactive”.

How did the outcome turn out when `Cn1c(N)nc2nc[nH]c2c1=O` was run?
Its outcome is “inactive”.
